Active and inactive are the calls of the source. How the source made its calls: active means hit-call score of the fitted dose curve at least 0.9, where 1 is the maximum; inactive means score below 0.9.
These compounds were tested on Cytochrome P450 (CYP1A1), CYP1A1 (gene 1543) (assay: LTEA_HepaRG_CYP1A1: Life Technologies and Expression Analysis (LTEA) Assay for Cytochrome P450 (CYP1A1) using HepaRG (AID 2283454)). Settings: mRNA level, 48 h; actives raise or lower the signal.
Description: LTEA_HepaRG is a cell based, multiplexed-readout assay that uses HepaRG, a human liver cell line, with measurements taken at 48 hours after chemical dosing on a 96-well plate.LTEA_HepaRG_CYP1A1 is one of 102 assay component(s) measured in the LTEA HepaRG cell culture assay. It is a marker of NR mediated metabolism.Data from the assay component LTEA_HepaRG_CYP1A1 was analyzed into 1 endpoint. This assay endpoint, LTEA_HepaRG_CYP1A1, was analyzed with bidirectional fitting relative to DMSO as the negative control and baseline of activity. Using a type of inducible reporter, measures of mRNA induction for gain or loss-of-signal activity can be used to understand regulation of transcription factor activity. To generalize the intended target to other relatable targets, this assay endpoint is annotated to the cyp intended target family, where the subfamily is xenobiotic metabolism.
A total of 1060 chemcials from the ToxCast library were tested in eight-point concentration-response experiments. Cell culture and cytotoxicity assays were conducted at Thermo Fisher Scientific's Custom Services facility (Madison, WI). A single lot of human HepaRG cells (Thermo Fisher Scientific, Frederick, MD) was used for the cell culture experiments. 96-well format collagen type I coated plates of human HepaRG cells were prepared using established methods. Briefly, cryopreserved HepaRG cells were thawed, plated at a density of approximately 100,000 cells/well in HepaRG Thaw, Plate, and General Purpose media (HPRG770, Thermo Fisher Scientific), and incubated for 48 hours. 0.5% DMSO was selected as vehicle control to balance the requisite need of DMSO in HepaRG cultures to maintain differentiation (for example, baseline metabolism, proportions of hepatocytes vs. cholangiocytes), while enabling further hepatic receptor pathway activation (for example, PXR and CAR) in response to chemical exposure. 48 hours after plating, the culture medium was replaced with HepaRG Serum-Free Incudtion Media. Cells were exposed to each test chemical in duplicate and maintained in CO2 incubators for another 48 hours. Chemical plates were thawed to room temperature and 200x concentrations of treatment groups were prepared. 8-point conentration-reponse curves were made with the highest exposure at 100 uM, followed by half-log dilutions, all in 0.5% DMSO. Each test plate contained variouse controls, induction positive controls (1mM phenobarbital), cytotoxicity positive controls ([…] aflatoxin B1), vehicle controls (0.5% DMSO), and total lysis controls (0.5% DMSO). Cell morphology images were taken using an Essen IncuCyte FLR automated microscope, with six 96-well plates imaged in about 24 minutes. Images were captured and exported and JPEG files. Spent culture media was transfered to black-well plates for the LDH assay, and remaining media was sorted at -80 C for later use. Cells were treated with RLT buffer and frozen until shipped for gene expression analysis. Total RNA was isolated from the cell suspension in 75 uL of Buffer RLT (Qiagen, Germantown, MD 20874) by Quintiles/Expression Analysis (Durham, NC) using a custom isolation procedure. Total RNA from each plate well was transferred to a preamplification plate. Fluidigm's 96.96 Dynamic ArrayTM (Fluidigm, Amsterdam, the Netherlands) technology was used for gene expression analyses by quantitative reverse transcription polymerase chain reaction (qRT-PCR, performed by Quintiles/Expression Analysis, Durham, NC)89. Standard TaqManTM Assays (Applied Biosystems/ThermoFisher Scientific, Foster City, CA) were used to assess the expression of 93 genes selected based on their selectivity and sensitivity to important hepatic receptors known to be modulated by environmental chemicals; importance in human hepatocyte functionality; and hepatotoxicity. […]
For `CC(C)(C)c1cccc(C(C)(C)C)c1O`, the outcome was “inactive”.
For `CN1CCN(c2ccccc2/C=C2\SCCN(c3ccc(Cl)c(Cl)c3)C2=O)CC1`, the AC50 was 1.56 µM (active).
With `CCC(=C(c1ccc(O)cc1)c1ccc(OCCN(C)C)cc1)c1ccccc1` the AC50 was 93.3 µM (active).
For `ClC1=C(Cl)C(Cl)(Cl)C(Cl)=C1Cl`, the outcome was “inactive”.
In the case of `c1ccc2c(c1)Cc1ccccc1-2`, the AC50 is reported as 50 µM (active).
In the case of `COCC(C)OCC(C)O` (stereo not given), the AC50 is reported as 50 µM (active).
For `O=C(O)c1ccccc1C(c1ccc(O)cc1)c1ccc(O)cc1`, the outcome was “inactive”.
`OCCC(F)(F)C(F)(F)C(F)(F)C(F)(F)C(F)(F)C(F)(F)C(F)(F)C(F)(F)F` was tested, and the outcome was “inactive”.
With `CCCCCCCCCCCCN1CCCC1=O` the AC50 was 68.2 µM (active).
With `NC(=O)N(O)[C@@H]1C=C[C@H](Oc2cccc(Oc3ccc(F)cc3)c2)C1` the AC50 was 27.3 µM (active).
For `NC(=O)N1C(=O)C(C(=O)c2cc(Cl)cs2)c2cc(F)c(Cl)cc21` (stereo not given), the AC50 was 3.31 µM (active).
In the case of `CCCCCCCCCCCCc1ccccc1S(=O)(=O)O`, the AC50 is reported as 30.6 µM (active).
For `CCCCCCCCC(=O)O`, the outcome was “inactive”.
For `O=c1c(-c2ccc(O)cc2)coc2cc(O)ccc12`, the outcome was “inactive”.
For `CCCCOCCO`, the AC50 was 50 µM (active).
In the case of `CC(=O)CC(C)(C)O`, the outcome is reported as “inactive”.
In the case of `CN1CCC[C@H]1c1cccnc1`, the AC50 is reported as 70.6 µM (active).
`CC(C)(C)CC(C)(C)c1ccc(O)c(-n2nc3ccccc3n2)c1` was tested, and the AC50 was 41 µM (active).
`Oc1cc2ccccc2c2ccccc12` was tested, and the AC50 was 30.7 µM (active).
`CCC(C)(C)C1CCC(O)CC1` (stereo not given) was tested, and the outcome was “inactive”.
In the case of `COC(=O)CCCCC(=O)OC`, the outcome is reported as “inactive”.
In the case of `CCN(CC)CCNc1ccc(CNC=O)c2sc3ccc(OC)cc3c(=O)c12`, the AC50 is reported as 4.07 µM (active).
For `CCCCCCC(=O)O`, the AC50 was 59.9 µM (active).
`c1ccc2c(c1)ccc1ccccc12` was tested, and the AC50 was 50 µM (active).
With `CC(C)CCCCCCOC(=O)CCCCC(=O)OCCCCCCC(C)C` the AC50 was 50 µM (active).
In the case of `OC1CCCCC1`, the outcome is reported as “inactive”.
`CCCCCCCCOC(=O)CCCCCCCCC(=O)OCCCCCCCC` was tested, and the AC50 was 30.3 µM (active).
With `COc1ccc([N+](=O)[O-])cc1N` the AC50 was 50 µM (active).
`CCCOC(=O)c1ccc(O)cc1` was tested, and the outcome was “inactive”.
For `Cc1oc(-c2ccccc2)nc1CCOc1ccc(C[C@H](Nc2ccccc2C(=O)c2ccccc2)C(=O)O)cc1`, the AC50 was 11.4 µM (active).
In the case of `Oc1cccc(O)c1`, the outcome is reported as “inactive”.
`O=C(OCCOCCOC(=O)c1ccccc1)c1ccccc1` was tested, and the AC50 was 50 µM (active).
With `CCc1ccc(CCOc2ccc(CC3SC(=O)NC3=O)cc2)nc1` (stereo not given) the AC50 was 50 µM (active).
For `N#C[C@@H]1CC(F)(F)CN1C(=O)CNC1CC2CCC(C1)N2c1ncccn1` (stereo not given in full), the AC50 was 72.1 µM (active).
`CCCCCCCCCCCCCCCS(=O)(=O)Oc1ccccc1` was tested, and the AC50 was 11.4 µM (active).
`C[C@@H]1C[C@H]2[C@@H]3CCC4=CC(=O)C=C[C@]4(C)[C@@]3(F)[C@@H](O)C[C@]2(C)[C@@]1(O)C(=O)COP(=O)(O)O` was tested, and the outcome was “inactive”.
`OCCC(F)(F)C(F)(F)C(F)(F)C(F)(F)C(F)(F)C(F)(F)F` was tested, and the AC50 was 84.4 µM (active).
For `CC1=C(/C=C/C(C)=C/C=C/C(C)=C/C(=O)O)C(C)(C)CCC1`, the AC50 was 35.9 µM (active).
With `Cc1cc(CCN2CCN(c3nsc4ccccc34)CC2)cc2c1NC(=O)CC2(C)C` the AC50 was 7.65 µM (active).
`Cc1cc(C)c(O)c(C)c1` was tested, and the AC50 was 50 µM (active).

From PubChem BioAssay (EPA / NIEHS)
